Compounds with a hit are over-represented: about 0.65% of the library has one in this group of screens.
MRP-1 activ: activators of MRP-1. H69AR cells + doxorubicin, viability rescue, CellTiter-Glo. viability increase, % at 10 µM. 140,000 tested, 0.61% active. AID 799;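 active means viability gain under doxorubicin at or above a set limit, the compound median plus 3 SD, cut at about 4.7% in these data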;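 further: MRP-1 overexpressing cells given doxorubicin 25 µM after compound pretreatment; 18-22 h compound pretreatment then 72 h with doxorubicin before readout; 0% = doxorubicin-only wells and 100% = vehicle-treated cells without doxorubicin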
MRP resist rev: MRP-mediated drug resistance reversal. H69AR cells + 2 uM doxorubicin, CellTiter-Glo, 72 h. differential viability (reversal), % at 10 µM. 85,000 tested, 0.04% active. AID 602;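 active means viability drop by adding the cancer drug above about 55%, with treated viability meeting a 40% cutoff, limit read from the data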;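 further: viability without doxorubicin minus viability with 2 µM doxorubicin for each compound; larger differential means the compound sensitizes cells more to doxorubicin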
* hit, by the source's call; / = no result shown.

SMILES	MRP-1 activ	MRP resist rev
CCn1cc(C(=O)O)c(=O)c2cc(F)c(N3CCNCC3)cc21	0.8	-9.3
Cc1ccc(Nc2nnc(SCC(=O)Nc3cccnc3Cl)s2)cc1C	0.0	/
Cc1ccc(C(=O)NNC(=O)c2ccc(SCC3CCCO3)c([N+](=O)[O-])c2)cc1 (stereo not given)	8.2*	3.9
O=C(C(c1ccccc1)c1ccccc1)N1CCN(CCN2C(=O)c3cccc4cccc(c34)C2=O)CC1	1.7	/
Cn1c(-c2ccc(C=O)s2)nc2c3ccccc3c3ccccc3c21	-1.1	-16.6
CCCCOC(=O)c1ccc(NC(=O)/C=C/c2cccs2)cc1	4.8*	/
CCOC(=O)C(C(=O)Nc1cccc(C)n1)C1CCCCC1 (stereo not given)	2.8	1.1
CCOc1cc(/C=N/NC(=O)c2cc(C)[nH]n2)ccc1OC(=O)c1ccc([N+](=O)[O-])cc1	-2.9	/
CS(=O)(=O)N(CC(=O)Nc1cccc(F)c1)Cc1ccccc1	-1.4	-2.4
N#CC(C#N)=NNc1ccc(S(=O)(=O)N2CCCC2)cc1	5.1*	/
Cc1ccc(NC(=O)c2ccc3c(c2)N(CC(=O)N2CCCCC2)C(=O)C(C)(C)O3)cc1	-4.9	-23.9
COc1ccc(CNc2nc3c(c(=O)n(Cc4ccc(Cl)cc4)c(=O)n3C)n2C)cc1	5.5*	20.2
CCOC(=O)C(C(=O)Nc1nccs1)C1CCCCC1 (stereo not given)	4.7*	13.8
NC1=NC(=O)/C(=C/c2cn(CCC(=O)O)nc2-c2ccc(Cl)cc2)S1	5.5*	/
COC(=O)N/N=C\c1ccc(-c2cc(Cl)c(Cl)cc2Cl)o1	4.2	/
CCOC(=O)c1cc(-c2ccccc2)sc1NC(=O)C(C)OC(=O)c1cccnc1Cl (stereo not given)	-0.9	/
COc1cc(-c2[nH]nc3c2C(c2ccco2)C(C#N)=C(N)O3)cc(OC)c1OC (stereo not given)	-1.9	/
COc1ccc2nc(NC(=O)C(NS(=O)(=O)c3cccs3)C(C)C)sc2c1 (stereo not given)	-0.9	3.2
CCOc1cc2c(cc1OCC)C(c1ccccc1)N(c1ccccc1)C(=O)C2 (stereo not given)	-3.7	/
Cc1cccc(Oc2nc(CN3CCOCC3)nc3sc4c(c23)CCCC4)c1	-3.6	/
CC(C)CNC(=O)c1cccc(NC(=O)Cc2ccc(Br)cc2)c1	6.2*	/
Cc1ccc(-c2ccc(CCC(=O)O)n2Cc2ccco2)cc1	-2.7	3.5
CN(C)C(=S)SCC(=O)Nc1ccc(Cl)cc1Cl	-0.9	/
CCOc1cc(OCC)nc(S(C)(=O)=O)n1	-4.2	/
S=C(c1cn(Cc2ccc(Br)cc2)c2ccccc12)N1CCOCC1	1.6	/
SMILES	MRP-1 activ	MRP resist rev
Cc1oc2c(O)c(O)ccc2c(=O)c1-c1cnn(-c2ccccc2)c1	4.9*	/
CCN(CC(=O)NC(C)C)C(=O)c1ccc(S(=O)(=O)N(C)c2ccccc2OC)cc1	-3.3	10.8
CCOc1ccc(-c2n[nH]c(C)c2Oc2ccc(OC)cc2)c(O)c1	-3.9	-15.2
CN(Cc1cc(=O)n2ccsc2n1)c1ccccc1	0.9	/
CCC(=O)Nc1ccc(C(=O)N/N=C/c2ccc([N+](=O)[O-])cc2)cc1	-2.1	/
O=C(NNC(=O)c1ccc(SCC2CCCO2)c([N+](=O)[O-])c1)c1ccc(Cl)c([N+](=O)[O-])c1 (stereo not given)	-0.1	-25.9
O=C1[C@@H]2C(Cc3ccc(O)cc3)NC3(C(=O)Nc4ccc(F)cc43)[C@@H]2C(=O)N1c1ccccc1 (stereo not given in full)	3.0	10.5
Cc1ccc(C2C(C(=O)c3sc(C)nc3C)=C(O)C(=O)N2CCCN(C)C)o1 (stereo not given)	/	3.8
O=C(NNC(=O)c1cccnc1)Nc1cccc2ccccc12	5.7*	/
Cn1nc(C(F)(F)F)c(C(=O)Nc2ccc(C(F)(F)F)cc2)c1Cl	6.2*	/
COc1ccc(OCC(=O)O/N=C(\N)Cc2cccs2)cc1	0.1	/
Cc1ccc(C2=CC(C)(c3ccc(C)cc3)Nc3nc(C(F)(F)F)nn32)cc1 (stereo not given)	6.0*	/
COc1cccc(/C=N/N2C(=O)CSC2=S)c1O	8.0*	/
COc1cccc(C(=O)Nc2cccc(C(=O)NCC(C)C)c2)c1	-4.0	/
C=CCNc1oc(-c2cccc3ccccc23)nc1C#N	0.9	12.3
COc1ccccc1N(C(=O)c1snc(C(N)=O)c1N)C(C(=O)NCCC(C)C)c1ccco1 (stereo not given)	-0.2	6.9
NC1C2CN(c3nc4c(cc3F)c(=O)c(C(=O)O)cn4-c3ccc(F)cc3F)CC12 (stereo not given)	6.6*	/
CC(C)Cn1c2c(c(O)c(C(=O)Nc3ncccc3O)c1=O)CCCC2	0.6	-13.6
CCC(Sc1ccccn1)C(=O)Nc1nnc(C)s1 (stereo not given)	4.5	-5.4
CCOC(=O)CN1C(=O)C(C)(C)Oc2ccc(C(=O)Nc3ccccc3OC)cc21	5.3*	-6.2
O=C(O)CC1SC(=Nc2ccccc2)N(c2ccccc2)C1=O (stereo not given)	-2.0	-5.2
Cc1cc(C)n(CCc2nc(-c3ccc(-c4ccccc4)cc3)cs2)n1	7.3*	/
O=Nc1c(O)n(Cc2ccc(Cl)c(Cl)c2)c2ccccc12	-3.8	/
CC(OCCN1CCCC1)(c1ccc(F)cc1)c1ccc(F)cc1	-3.1	/
